# Source: PubChem (National Center for Advancing Translational Sciences (NCATS))
# MCF10A rerep: A quantitative high throughput screen for small molecules that induce DNA re-replication in MCF 10a normal breast cells; Potency, µM (top dose mostly 46.1 µM), without a hit: top-dose activity, positive = re-replication, most hits filed as activators; 350,000 compounds, 2.9% hits; MCF 10A DNA re-replication, Hoechst nuclear intensity, 48 h; AID 624296, 2012; also: % of control where 0% means no effect; nearly all actives have a fitted effect of over 50% in size
# SW480 rerep: A quantitative high throughput screen for small molecules that induce DNA re-replication in SW480 colon adenocarcinoma cells. SW480 DNA re-replication, Hoechst DNA content imaging, 48 h. Potency, µM (doses to about 46.1 µM), for the others: top-dose re-replication activation, actives largely listed as activators. 340,000 compounds, 1.8% hits. AID 624297, 2012; also: % of control where 0% means no effect; nearly all actives have a fitted effect of over 55% in size
#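 Compounds, transferred as 23 nL by pin tool, were incubated with cells for 48 hr; DNA content per nucleus was then quantified by Hoechst staining and fluorescence plate imaging.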
# ELG1 DNA repair: qHTS screen for small molecules that inhibit ELG1-dependent DNA repair in human embryonic kidney (HEK293T) cells expressing luciferase-tagged ELG1; AID 504467, 2011; 330,000 compounds, 2.3% hits; Potency, µM (titrated, usually from 46.1 µM), inactives show at the top dose activity change, negative = inhibition, actives largely listed as inhibitors; HEK293T ELG1-luciferase reporter, luminescence, 16 h; DNA damage induced by 5-fluorouridine; also: % is scaled to controls: 0 for no effect and ±100 for the full control effect; nearly all actives have a fitted effect of over 55% in size
#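 Cells (2,000 per well) received 5-fluorouridine plus test compound or DMSO and were incubated 16 hr at 37 °C, 5% CO2. Luciferase activity was read by luminescence 30 min after ONE-Glo addition; signal suppression marked inhibition of damage-induced ELG1 function.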
# RORg inh: qHTS for inhibitors of ROR gamma transcriptional activity; 310,000 compounds, 5.4% hits; AID 2551, 2010; Drosophila S2 Gal4-RORgamma UAS-luciferase reporter, 20 h; Potency, µM (highest dose often 53.6 µM), without a hit: top-dose activity change, negative = inhibition, most hits filed as inhibitors; also: % is scaled to controls: 0 for no effect and ±100 for the full control effect; nearly all actives have a fitted effect of over 60% in size
# Target sequence (P51450 whole entry, looked up, the tested form may be a part): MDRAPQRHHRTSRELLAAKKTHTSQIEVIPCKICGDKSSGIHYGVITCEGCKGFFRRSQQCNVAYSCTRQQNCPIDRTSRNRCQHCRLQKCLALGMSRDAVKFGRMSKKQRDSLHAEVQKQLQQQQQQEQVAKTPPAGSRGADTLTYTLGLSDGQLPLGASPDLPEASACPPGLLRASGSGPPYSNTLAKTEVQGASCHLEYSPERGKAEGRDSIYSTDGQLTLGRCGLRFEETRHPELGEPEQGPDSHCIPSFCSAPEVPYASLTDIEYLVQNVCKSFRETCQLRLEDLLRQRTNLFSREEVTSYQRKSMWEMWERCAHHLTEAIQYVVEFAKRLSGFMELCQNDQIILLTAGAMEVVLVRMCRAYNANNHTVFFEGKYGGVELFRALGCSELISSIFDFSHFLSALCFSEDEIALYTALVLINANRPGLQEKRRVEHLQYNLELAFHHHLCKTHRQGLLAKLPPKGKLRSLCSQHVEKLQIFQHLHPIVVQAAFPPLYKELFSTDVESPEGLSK
#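 Schneider cells (Drosophila), stable Gal4 DBD–ROR gamma + UAS-luc; 1 hr cmpd preincubation; Cu2+ induction 700 uM final; 20 hr ambient; luminescence.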
# Gal4-VP16 FLuc: VP16 counterscreen qHTS for inhibitors of ROR gamma transcriptional activity. Drosophila S2 Gal4-VP16 UAS-luciferase, luminescence, 20 h. Potency, µM (titrated, usually from 53.6 µM), without a hit: at the top dose activity, negative = inhibition, hits mostly inhibitors. 310,000 compounds, 3.5% hits. AID 2546, 2010;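 also: Gal4-VP16 expression switched on by copper sulfate through the metallothionein promoter; % is scaled to controls: 0 for no effect and ±100 for the full control effect; nearly all actives have a fitted effect of over 50% in size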
# Numbers without * were called inactive; ? = inconclusive; / = no result shown; ! = not active in a repeat; [ ] = remark or other dose. An excerpt weighted towards active compounds, which were near 10% of everything screened. Calls follow the shape of the dose curve; as a rule, active = well fitted curve in the direction sought with a large enough effect; inconclusive = small, poorly fitted or top-dose-only effect, or another doubt; inactive = no such curve, though single readings can be large; an effect the other way counts as inactive or inconclusive. Potency is read from the fitted curve at half-maximal effect.
SMILES,MCF10A rerep,SW480 rerep,ELG1 DNA repair,RORg inh,Gal4-VP16 FLuc
CCOC(=O)c1sc(NC(=S)NC(=O)C2CCCC2)cc1C,9%,0%,24%,4.5µM*,3.2µM*
Cn1ccnc1SCC(=O)N(C1CCCCC1)C1CCCCC1,?,3%,-2%,11µM*,?
COc1ccc(Br)cc1S(=O)(=O)NCc1ccccn1,?,2%,-13%,?,-13%
Cc1ccc(-c2nc(NC(=O)c3nn(C)cc3[N+](=O)[O-])sc2C)cc1C,?,1.5µM*,9.2µM*,20%,-1%
Cc1cc(Br)ccc1NCc1ccccn1,18µM*,18µM*,?,19%,3%
Cc1nnc(NC(=O)c2oc3c(ccc4ccccc43)c2C)s1,-1%,-5%[9.22 µM],-19%,13µM*,-5%
COCc1cc(C)n(CC(=O)NC(C)c2ccccc2)c(=O)c1C#N (stereo unspecified),10%,0%,-1%,24%,-8%
COc1ccc(NC(=O)COc2ccccc2C#N)c(S(=O)(=O)N2CCCCC2)c1,-7%,-5%,21µM*,20%,-1%
Cc1nc(NC(N)=S)sc1C(=O)Nc1ccccc1,-3%,-2%,10%,11µM*,-13%
COc1cc(/C=N\Nc2ccc([N+](=O)[O-])cc2)ccc1OCC(=O)Nc1ccc(C)c(C)c1,5.8µM*,21µM*,?,?,-26%
C/C(=C\C(=O)c1ccc(Cl)cc1Cl)N(C)C,0%,-7%,11%,16µM*,?
Cc1ccc(NC(=O)Cn2cc(C=O)c3ccccc32)cc1,29%,15µM*,-14%,29%,-1%
O=C(COc1ccc(Cl)cc1)Nc1cccc(S(=O)(=O)NCc2ccco2)c1,?,-37%,-14%,/,/
CCOC(=O)N1CCN(S(=O)(=O)c2ccc(C(=O)Nc3sc4c(c3C(N)=O)CCN(CC)C4)cc2)CC1,?,778%,?,?,?
N=C1S/C(=C\c2ccco2)C(=O)N1c1nccs1,?,25%,?,0.018µM*,0.22µM*
CC1CC(=O)N(CC(=O)Nc2ccccc2F)c2ccccc2S1(=O)=O (stereo unspecified),-6%,16%,14%,-2%,5%
Cc1ccc(NC(=O)c2ncn(CC(=O)NCC(C)c3ccccc3)n2)cc1C (stereo unspecified),-5%,1%,19%,/,/
CC(=O)Oc1ccc2c(c1)OC(c1ccccc1)CC21CC(C)(C)NC(=S)N1 (stereo unspecified),22%,0%,-6%,10µM*,?
COc1ccc(N2CCC(CNC(=S)Nc3ccc(C)cc3C)C2)cc1 (stereo unspecified),2%,0%,?,0.63µM*,?
CCOC(=O)N1CCC(N(CCN(C)C)C(=S)Nc2ccc(Oc3ccccc3)cc2)CC1,?,8%,2%,11µM*,-16%
CCOc1cc(S(=O)(=O)N2CCC(Cc3ccccc3)CC2)c(OCC)cc1-n1cnnn1,-2%,0%,?,5%,-5%
C=CC[C@H](CC(=O)N(CCO)Cc1ccccc1)C(=O)N[C@@H](C)COC(=O)[C@H](CC=C)CC(=O)OC(C)(C)C,16%,2%,23µM*,/,/
COc1ccccc1NC(=O)N[C@@H](Cc1c[nH]c2ccccc12)C(=O)NN,?,1%,-7%,-1%,-17%
CCOc1ccc(/C(C)=N/NC(=O)C(OC)c2ccccc2)cc1 (stereo unspecified),14%,-2%,-17%,-19%,-9%
CSCCCN1CCCC(CO)(Cc2ccccc2F)C1 (stereo unspecified),19%,8%,2%,-13%[1.91 µM],-10%
SMILES,MCF10A rerep,SW480 rerep,ELG1 DNA repair,RORg inh,Gal4-VP16 FLuc
Cc1cccc(NC(=O)CSc2nc3ccccc3c3nc(CCc4c(C)n[nH]c4C)nn23)c1,7.3µM*,?,?,25%,-6%
O=C(O)C1CC(CCCP(=O)(O)O)CCN1 (stereo unspecified),/,/,/,8%,14%
CC1=C(C#N)C(=O)NC(=O)/C1=C/c1ccc(-c2ccc(S(N)(=O)=O)cc2)o1,-3%,-3%,3%,-2%,14%
CCC1(c2ccc(F)cc2)NC(=O)N(CC(=O)N2c3ccccc3CC2C)C1=O (stereo unspecified),0%,-3%,?,/,/
O=C(/C=C/c1cccs1)N1CCN(c2ccc(O)cc2)CC1,16µM*,?,?,-2%,-5%[10 µM]
N#C/C(=C(/O)c1ccc(Cl)cc1)c1nc2ccccc2[nH]1,-3%,7%,17%,-21%,1%
C=CCNC(=S)NNc1nc(N2CCCC2)nc(N2CCCC2)n1,1%,4%,6%,2.2µM*,18µM*
C=CCc1cccc2cc(C(=O)Nc3ccc(CC(=O)O)cc3)c(=O)oc12,-1%,-3%,?,4µM*,?
Cc1nc(C)c(C(=O)OCC(=O)NCc2ccccc2Cl)s1,-9%,-15%,?,/,/
Cc1onc(-c2ccccc2)c1C(=O)N/N=C/c1c[nH]c2ccccc12,?,-47%,?,2.8µM*,7.1µM*
COc1cc(C(=O)N/N=C/c2sc(N3CCOCC3)nc2-c2ccccc2)cc(OC)c1OC,15%,-3%,12µM*,?,3%
CCOC(=O)c1ccc(Oc2cn[nH]c2-c2ccc(OCC(=O)NN)cc2O)cc1,7%,?,-14%,-2%,3%
Nc1c(C(=O)NCC2CCCO2)sc2nc3c(c(-c4ccco4)c12)CC/C3=C\c1ccco1 (stereo unspecified),15%,14%,-26%,9%,-2%
O=C(NC(=S)Nc1ccc(S(=O)(=O)Nc2nccs2)cc1)c1ccc(Br)o1,29%,4%,-12%,-26%,0%
CSc1nc(-c2ccccc2)[nH]c(=S)c1C(C)=O,0%,2%,1%,6.3µM*,?
Cc1ccc2[nH]c(C(=O)Nc3ccc(F)cc3)cc2c1,7%,?,?,10µM*,16%
CCOC(=O)/C=c1/s/c(=C/c2ccc3cc(OC)ccc3c2)c(=O)n1CC(=O)NCc1ccc2c(c1)OCO2,1.5µM*,?,/,/,/
CCCNc1nc(Nc2ccc(C)c(Cl)c2)c2cnn(C)c2n1,24%,-9%,15µM*,13%,-30%
Cc1ccc2nc(-c3ccc(NC(=O)C4CCCO4)cc3)[nH]c2c1 (stereo unspecified),3%,-6%,?,6.3µM*,7.1µM*
COc1ccc(NC(=O)C/C(C)=N/NC(=O)c2cccs2)c([N+](=O)[O-])c1,11%,20%,?,20µM*,18µM*
O=C(N/N=C/c1sc(N2CCOCC2)nc1-c1ccccc1)c1ccccc1Cl,0%,3%,0%,0%,-7%
N=c1oc2ccc(Cl)cc2cc1C(=O)Nc1ccc(F)cc1,9%,1%,?,17%,23%
CCOC(=O)c1cc(-c2ccccc2)sc1NC(=O)C(C)(C)C,-5%,2%,13%,1%,-7%
